Measurements as given in PubChem BioAssay (NCI).
Where “and” joins values, the source holds several entries; their conditions need not be identical. Equal entries are not always repeated. Compounds without any hit were thinned out: in the full panel of roughly 83,000, 20% have a hit.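 Interpretation: 100, growth as untreated; towards 0, rising growth inhibition; 0, no net growth; 0 to -100, cell death. Compounds scoring below 10 were considered active.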 Values without a mark were called inactive. Calls of active or inactive are those of the source.

These compounds were tested on MDA-MB-468 breast (assay: NCI-60 one-dose screen, 48 h (100 = growth as untreated, 0 = no growth, -100 = all killed)). Settings: 10 µM unless noted.
For `COc1cccc2c1c(C(=O)C(=O)Nc1ccn[nH]1)cn2Cc1ccc(F)cc1`, the growth was 43.3%. For `O=C1C=C(N2C3C4CCC(C4)C32)C(=O)C=C1c1ccccc1` (centres undefined), the growth was 16.9%. In the case of `Cc1cc(C(C)(C)c2ccc(O)c(C)c2)ccc1O`, the growth was 87.8%. In the case of `N#Cc1nc(-c2ccccc2)oc1N1CCC(S(=O)(=O)F)CC1`, the growth was 110%. `C[C@@H]1CCC2[C@@H](C)[C@H](OC(=O)CCC(=O)NCCNC(=O)Cc3cc(=O)oc4cc(N(C)C)ccc34)O[C@@H]3O[C@]4(C)CC[C@@H]1C23OO4` (some centres undefined) was tested, and the growth was 63.7%. For `CCCn1cc2c3c(cccc31)[C@H]1C[C@@H](C)CN(C)[C@@H]1C2`, the growth was 95.5%. `CCCCCCCCCCCCCCCC[N+](C)(C)C` was tested, and the growth was -77.9% (active) and -17% (active). Work on `COc1ccc(/C=C\c2cc(OC)c(OC)c(OC)c2)c(NS(=O)(=O)c2ccc(C)cc2)c1O` yielded a growth of 23.2%. Compound `COc1cccc(C=NC(Cc2cnc[nH]2)C(=O)O)c1O` (centres undefined) has a growth of 55.4%. For `O=C(CCCN1CCC2(CC1)C(=O)NCN2c1ccccc1)c1ccc(F)cc1`, the growth was 103% and 32.6%. `C/C(=N/OC(=O)N(C)C)c1cc(Cl)ccc1Cl` gave a growth of 102%. `CC[C@H](C)[C@H](NC(=O)C12CC(NC(C)=O)(C1)C2)C(=O)N(C)[C@H](C[C@@H](OC(C)=O)c1nc(C(=O)N[C@@H](Cc2ccccc2)C[C@H](C)C(=O)OC)cs1)C(C)C` was tested, and the growth was 5.12% (active). `O=C(CC1(O)C(=O)Nc2ccccc21)c1ccc(C(=O)NCC2CCC3(CC2)OOC2(CCCCC2)OO3)cc1` (centres undefined) was tested, and the growth was 53.7%. Work on `CC1=C[C@H]2O[C@@H]3C[C@@H](O)[C@](C)([C@@]2(C)CC1)[C@@]31CO1` yielded a growth of 28.7%. In the case of `CC(C)c1cc([N+](=O)[O-])cc([N+](=O)[O-])c1O`, the growth was 96.7%. With `COC[C@@H]1C[C@@]2(C)[C@@H](CC[C@@H]3[C@@H]2CC[C@@]2(C)[C@H]3CC[C@]2(C)O)CC1=O` the growth was 99%. With `CC[C@H](C)[C@H]1O[C@]2(C=C[C@@H]1C)C[C@@H]1C[C@@H](C/C=C(\C)[C@@H](O[C@H]3C[C@H](OC)[C@@H](O[C@H]4C[C@H](OC)[C@@H](NC)[C@H](C)O4)[C@H](C)O3)[C@@H](C)/C=C/C=C3\CO[C@@H]4[C@H](O)C(C)=C[C@@H](C(=O)O1)[C@]34O)O2` the growth was -68.8% (active). Compound `CC1(C)S[C@H]2CC[C@H]3OC(=O)[C@@H]1N23` has a growth of 95.7%. For `CC(C)OC(=O)[C@H](C)NP(=O)(Oc1ccccc1)C1CCCN(O)C1=O` (some centres undefined), the growth was 96.9%. `CCN(CCO)C(Cc1ccccc1)c1ccccc1` (centres undefined) gave a growth of 96%. In the case of `CC1=C2C(=C[C@@](C)(COS(C)(=O)=O)[C@@H]2O)C(=O)[C@](C)(O)C12CC2`, the growth was -54.8% (active). For `O=C(Cc1ccccc1)NC(O)C(Cl)(Cl)Cl` (centres undefined), the growth was 104%. With `C[C@@H]1CCC/C=C/[C@H]2C[C@@H](O)C[C@@H]2[C@@H](O)/C=C/C(=O)O1` the growth was -21.4% (active). `O=C(/C=C/c1ccccc1)N[C@@H](CO)Cc1cnc[nH]1` showed a growth of 102%. `O=S(=O)(F)c1cccc(Cl)c1C[P+](c1ccccc1)(c1ccccc1)c1ccccc1` gave a growth of 46.9%. For `COc1cc(NC(C)CCCNC2CN3CCC2CC3)c2ncccc2c1` (centres undefined), the growth was -1.39% (active). In the case of `CCCCN1CCCC[C@@H]1C(=O)N[C@H](C(=O)N(C)[C@H](CCc1nc(C(=O)N[C@@H](Cc2ccccc2)C[C@H](C)C(=O)OC)cs1)C(C)C)[C@@H](C)CC`, the growth was -1.75% (active). In the case of `CC(C)=CCC[C@H](C(=O)O)[C@@H]1CC[C@]2(C)C3=C(CC[C@@]12C)[C@@]1(C)CC[C@H](O)C(C)(C)[C@@H]1CC3`, the growth was 107%. For `COc1ccc(C2SCC(=O)Nc3c2c(C)nn3-c2nc3ccc(C)cc3s2)cc1O` (centres undefined), the growth was 23.4%. For `OCCN=Cc1c[nH]c2ccccc12`, the growth was 119%. `COc1ccc(C2=CC(c3ccc(OC)c(OC)c3)c3c(c4ccccc4oc3=O)O2)cc1OC` (centres undefined) was tested, and the growth was -8.37% (active). In the case of `COc1ccc2c(c1)c(-c1nc(-c3c[nH]c4ncccc34)cs1)cn2CCCCN1CCCCC1`, the growth was -75.6% (active). Work on `O=C1C=Cc2ccccc2C1=O` yielded a growth of 104%. For `N#Cc1ncc(/N=C/c2ccc(N(CCCl)CCCl)cc2)s1`, the growth was -2.43% (active).
